We go through 18 molecules from PubChem BioAssay (NCATS).

Molecules are shown by their SMILES. Inconclusive results are not listed. Entries that show only a call come without a potency. The source made the active and inactive calls. The call rests on the fitted dose curve; in most records, active means well fitted cell-killing curve with a large enough effect; inconclusive means small, poorly fitted or top-dose-only effect, or effect the other way; inactive means no such curve, though single readings can be large or run the other way.
Potency means the concentration at half of the fitted maximal effect.

This experiment is described as follows: Quantitative High-Throughput drug screen in 47 multiple myeloma cell lines against the NCATS MIPE library collection: XG6_PLB cell viability assay (AID 1919865). Further: nearly all actives have a fitted effect of over 40% in size. To be noted: XG6 myeloma viability, CellTiter-Glo ATP luminescence, 48 h; series mostly up to 45.8 µM. An outline of the steps:
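MIPE 4.0 approved/investigational drugs; 500 cells/well; 48 h 37 °C humidified 5% CO2; CTG luminescence readout; DMSO = 100%, media = 0% viability.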
On the technique in general: In ATP-based viability assays light output follows the ATP content of the culture.
As to `N#CC1(c2ccc(NC(=O)c3cccnc3NCc3ccncc3)cc2)CCCC1`, the Potency is 18.7 µM (active).
As to `O=C1NC(=O)C(=Cc2ccc3c(c2)OC(F)(F)O3)S1`, the Potency is 1.66 µM (active).
The entry for `COc1cc(O)c2c(c1)C(=O)c1cc(C)cc(O)c1C2=O` is “inactive”; for `CC(C)(C)COc1ccc(-n2cc(C(=O)O)cn2)cc1C#N` it is “inactive”; for `COc1ccc(C2CC(c3ccccc3)=NN2c2ccc(S(N)(=O)=O)cc2)cc1` (stereo not drawn) it is 18.7 µM (active).
The entry for `Nc1ncnc2c1ncn2[C@@H]1O[C@@H](CO)[C@H](O)[C@H]1O` is “inactive”; for `COc1cc(N2CCC(N3CCN(C)CC3)CC2)ccc1Nc1ncnc(Nc2ccccc2S(=O)(=O)C(C)C)n1` it is 7.43 µM (active).
Take `O=C(OCC#CCSc1nnc(-c2cccc3ccccc23)o1)c1cc2ccccc2s1`: the Potency entry was “inactive”.
`Cc1cnc(C(=O)O)c[n+]1[O-]`: the Potency entry was “inactive”.
For `O=C1C[C@@H](c2ccc(O)cc2)Oc2cc(O)cc(O)c21` the value was “inactive”; for `CC1(C)Cc2c(sc(NC(=S)NC(=O)c3ccccc3)c2C(=O)O)CO1`, 14.8 µM (active).
For `CCC(CC)[C@H](NC(C)=O)[C@@H]1[C@H](O)[C@@H](C(=O)O)C[C@@H]1N=C(N)N` the value was “inactive”; for `CC(C)C[C@H](CC(=O)O)C(=O)N[C@@H](Cc1c[nH]c2ccccc12)C(=O)N[C@@H](C)c1ccccc1`, “inactive”; for `CC(C)(C)c1cc(C(=O)O)c(NC(=O)Nc2ccc3[nH]ncc3c2)s1`, “inactive”.
Turning to `C[N+](C)(C)CC(=O)O`, the Potency entry is “inactive”.
For `CCOC(=O)O[C@]1(C(=O)OCCl)CC[C@@H]2[C@H]3CCC4=CC(=O)C=C[C@]4(C)[C@@H]3[C@@H](O)C[C@@]21C` the value was “inactive”.
The entry for `O=c1ccn([C@@H]2O[C@H](CO)[C@H](O)[C@H]2O)c(=O)[nH]1` is “inactive”.
Regarding `CC(C)OC(=O)C(C)(C)Oc1ccc(C(=O)c2ccc(Cl)cc2)cc1`, the Potency result is “inactive”.
